Source: PubChem BioAssay (NCATS)
Inconclusive results are not listed. Where a call stands in place of a potency, no number is given. The source made the active and inactive calls. Calls follow the shape of the dose curve; as a rule, active = well fitted inhibition curve with a large enough effect; inconclusive = small, poorly fitted or top-dose-only effect; inactive = flat fitted curve, though single readings scatter.

The molecules below were run on FAB9 (assay: qHTS profiling for inhibitors of Plasmodium falciparum proliferation (AID 504749; also: nearly all actives have a fitted effect of over 60% in size)). Conditions: P. falciparum in erythrocytes, SYBR Green DNA, 72 h; series mostly up to 28.7 µM.
In short: (§1)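 P. falciparum-infected erythrocytes (0.3% parasitemia, 2.5% hematocrit) incubated with compound 72 h at 37 C, 5% CO2. Parasite DNA detected by SYBR Green after lysis, overnight at room temperature; normalised to 0.29 uM artemisinin and DMSO.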
Potency is read from the fitted curve at half-maximal effect.

| Structure (SMILES) | Potency |
| --- | --- |
| Nc1nc(O)c(-c2ccccc2)o1 | inactive |
| C=CC[N+]1(C)CCC23c4c5ccc(O)c4O[C@H]2C(=O)CC[C@@]3(O)C1C5 (some centres undefined) | inactive |
| OC[C@@H](O)[C@H]1O[C@@H]2OC(C(Cl)(Cl)Cl)O[C@H]2[C@H]1O (some centres undefined) | inactive |
| CCCCCCC(=O)O[C@H]1CC[C@H]2[C@@H]3CCC4CC(=O)C=C(C)[C@]4(C)[C@H]3CC[C@]12C (some centres undefined) | inactive |
| Cc1cc(C)cc(C(=O)OC2CC3CCC(C2)N3C)c1 (centres undefined) | inactive |
| CCCN1CCCC2Cc3nc(N)ncc3CC21 (centres undefined) | inactive |
| COc1ccc2c3c1O[C@H]1[C@@H](O)C=C[C@H]4C(C2)NCCC341 (some centres undefined) | inactive |
| CCCCCC(O)C1C(=O)OC(C)C(O)\C=C/C=C\C=C/C=C\C=C(\C)C(O)C(O)C(O)CC(O)CC(O)CC(O)CC(O)CC1O (centres undefined) | inactive |

Each molecule was assayed on GB4 in the same assay as above. Conditions: P. falciparum in erythrocytes, SYBR Green DNA, 72 h; series mostly up to 28.7 µM.
In short: as §1

| Structure (SMILES) | Potency |
| --- | --- |
| C[C@H](N)Cc1ccccc1 | inactive |
| C[C@]12C=CC(=O)C=C1CC[C@@H]1C2CC[C@]2(C)OC(=O)CCC12 (some centres undefined) | inactive |
| OCC(O)[C@H]1O[C@@H]2O[C@H](C(Cl)(Cl)Cl)O[C@@H]2[C@H]1O (some centres undefined) | inactive |
| CC1(C)[C@@H](C=C(Cl)Cl)[C@@H]1C(=O)OCc1c(F)c(F)cc(F)c1F | inactive |
| CC1(C)S[C@@H]2[C@H](N)C(=O)N2C1C(=O)O (some centres undefined) | inactive |
| C=C1Nc2ccccc2C(=O)N1c1ccccc1C | inactive |
| CC1OC(O[C@H]2C[C@@H](O)[C@]3(CO)[C@@H]4C(CC[C@]3(O)C2)[C@@]2(O)CC[C@H](C3=CC(=O)OC3)[C@@]2(C)C[C@H]4O)C(O)C(O)C1O (some centres undefined) | inactive |
| O=[N+]([O-])OC1CO[C@H]2C(O[N+](=O)[O-])COC12 (some centres undefined) | inactive |
| CCOC(=O)/C=C(C)/C=C/CC(C)CCCC(C)C (centres undefined) | inactive |
| [S]=[Sb][S][Sb]=[S] | inactive |
| CN1C2CCC1C(C(=O)O)C(OC(=O)c1ccccc1)C2 (centres undefined) | inactive |
| C[C@@H]1CC[C@H]2[C@@H](C)C(=O)O[C@@H]3OC4(C)CC[C@@H]1C32OO4 (some centres undefined) | 6.7 nM (active) |
| Nc1nc(O)c(-c2ccccc2)o1 | inactive |
| C=CC[N+]1(C)CCC23c4c5ccc(O)c4O[C@H]2C(=O)CC[C@@]3(O)C1C5 (some centres undefined) | inactive |
| OC[C@@H](O)[C@H]1O[C@@H]2OC(C(Cl)(Cl)Cl)O[C@H]2[C@H]1O (some centres undefined) | inactive |
| CCCCCCC(=O)O[C@H]1CC[C@H]2[C@@H]3CCC4CC(=O)C=C(C)[C@]4(C)[C@H]3CC[C@]12C (some centres undefined) | inactive |
| Cc1cc(C)cc(C(=O)OC2CC3CCC(C2)N3C)c1 (centres undefined) | inactive |
| CCCN1CCCC2Cc3nc(N)ncc3CC21 (centres undefined) | inactive |
| COc1ccc2c3c1O[C@H]1[C@@H](O)C=C[C@H]4C(C2)NCCC341 (some centres undefined) | inactive |
| CCCCCC(O)C1C(=O)OC(C)C(O)\C=C/C=C\C=C/C=C\C=C(\C)C(O)C(O)C(O)CC(O)CC(O)CC(O)CC(O)CC1O (centres undefined) | inactive |
| CCCCCc1cc(O)c2c(c1)OC(C)(C)C1CC=C(C)CC21 (centres undefined) | 1690 nM (active) |
